Results filed as inconclusive are left out. Where a call stands in place of a potency, no number is given. The source made the active and inactive calls. The call rests on the fitted dose curve; in most records, active means well fitted curve in the direction sought with a large enough effect; inconclusive means small, poorly fitted or top-dose-only effect, or another doubt; inactive means no such curve, though single readings can be large; an effect the other way counts as inactive or inconclusive.
Experiments:
[1] = target: Luciferin 4-monooxygenase (Photinus pyralis) (UniProt P08659); test: Biochemical firefly luciferase enzyme assay for NPC (AID 624030);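 further: purified P. pyralis luciferase at 10 nM with luciferin and ATP substrate; series mostly up to about 59 µM; nearly all actives have a fitted effect of over 70% in size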
Procedure, shortened: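 Purified P. pyralis luciferase at 10 nM in 50 mM Tris Acetate (final), luminescence read within 5 minutes of enzyme addition to compounds. Activity normalised to PTC124 versus DMSO; concentration-response curves classed by r2, magnitude and activity.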

[2] = S16 Schwann cell viability assay (CellTiter-Glo assay) (AID 624031); further: nearly all actives have a fitted effect of over 70% in size; further: potency means the concentration at half of the fitted maximal effect
Procedure, shortened: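 Concentration-effect curves come from CellTiter-Glo luminescence of S16 rat Schwann cells after 24 h compound exposure. Each reading was normalized to DMSO wells (0%) and wells without cells, and curves were ranked by r2 and response magnitude.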

[3] = S16 Schwann cell PMP22 intronic element firefly luciferase assay (AID 624032); further: nearly all actives have a fitted effect of over 30% in size; further: potency means the concentration at half of the fitted maximal effect
Procedure, shortened: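 Rat S16 Schwann cells stably carrying firefly luciferase driven by a PMP22 intronic element, in 10% FBS, treated 24 h at 37 C. ONE-Glo luminescence normalized to PTC124 control and DMSO (0%); curves classed by r2, magnitude and activity.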

Luciferin 4-monooxygenase (Photinus pyralis), sequence (P08659 whole entry, looked up): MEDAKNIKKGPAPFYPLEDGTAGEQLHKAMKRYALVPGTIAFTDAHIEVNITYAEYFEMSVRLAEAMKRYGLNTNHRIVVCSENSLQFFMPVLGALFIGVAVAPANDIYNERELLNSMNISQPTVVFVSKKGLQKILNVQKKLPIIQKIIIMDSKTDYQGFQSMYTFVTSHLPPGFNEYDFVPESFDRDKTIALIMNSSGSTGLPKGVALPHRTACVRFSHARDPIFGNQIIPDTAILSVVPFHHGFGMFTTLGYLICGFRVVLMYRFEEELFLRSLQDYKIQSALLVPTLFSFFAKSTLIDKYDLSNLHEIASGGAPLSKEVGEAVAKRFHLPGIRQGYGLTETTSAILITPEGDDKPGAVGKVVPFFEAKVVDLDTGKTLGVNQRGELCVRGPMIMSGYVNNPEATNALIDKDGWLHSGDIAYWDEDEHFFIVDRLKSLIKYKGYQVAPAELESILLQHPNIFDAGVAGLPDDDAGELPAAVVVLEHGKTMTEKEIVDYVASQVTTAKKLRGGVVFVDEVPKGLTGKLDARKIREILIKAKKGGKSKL

SMILES | Potency [1] | Potency [2] | Potency [3]
COc1cc2c(cc1OC)C(C(C(=O)N(CCc1ccc(OC)c(OC)c1OC)CCc1ccc(OC)c(OC)c1OC)c1ccccc1)=NCC2 (stereo not drawn) | inactive | inactive | 28.7 µM (active)
CCCCS(=O)(=O)N[C@@H](Cc1ccc(OCCCCC2CCNCC2)cc1)C(=O)O | inactive |  | 
CCCCCCCCCCCCCCCC[N+](C)(C)CC | inactive | 32.2 µM (active) | 14.4 µM (active)
CCCN1CCCC[C@H]1C(=O)Nc1c(C)cccc1C | inactive | inactive | inactive
CO/N=C1\CN(c2nc3c(cc2F)c(=O)c(C(=O)O)cn3C2CC2)CC1CN (stereo not drawn) | inactive | inactive | inactive
COc1ccc(CCN2CCC(Nc3nc4ccccc4n3Cc3ccc(F)cc3)CC2)cc1 | inactive | 16.1 µM (active) | 20.3 µM (active)
COC(=O)CCc1ccc(OCC(O)CNC(C)C)cc1 (stereo not drawn) | inactive |  | 
COc1cc2c(cc1OC)C(=O)C(CC1CCN(Cc3ccccc3)CC1)C2 (stereo not drawn) | inactive |  | 
CC(C)COC(=O)OCN1C(=O)CN(CCN2CC(=O)N(COC(=O)OCC(C)C)C(=O)C2)CC1=O | inactive | inactive | inactive
COc1cccc(CCc2ccccc2OCC(CN(C)C)OC(=O)CCC(=O)O)c1 (stereo not drawn) | inactive |  | inactive
CCCCCCC[N+](CC)(CC)CCCCc1ccc(Cl)cc1 | inactive | inactive | 
C[C@H]1[C@H](NC(=O)/C(=N/OC(C)(C)C(=O)O)c2csc(N)n2)C(=O)N1S(=O)(=O)O (stereo in doubt) | inactive | inactive | inactive
CNCCC(Oc1ccccc1C)c1ccccc1 (stereo not drawn) | inactive |  | inactive
CC(C)NC[C@@H](O)COc1cccc2ccccc12 | inactive | inactive | 
O=C1OCCN1/N=C/c1ccc([N+](=O)[O-])o1 | inactive | inactive | 
Cc1onc(-c2c(Cl)cccc2Cl)c1C(=O)N[C@@H]1C(=O)N2[C@@H]1SC(C)(C)[C@@H]2C(=O)O | inactive |  | 
CC(C)(C)CC(C)(C)c1ccc(O)c(Cc2ccc(Cl)cc2Cl)c1 | inactive |  | 36.1 µM (active)
COc1ccc(C2C(=O)c3ccccc3C2=O)cc1 | inactive | inactive | inactive
CCN1CCC[C@H]1CNC(=O)c1c(OC)ccc(Br)c1OC | inactive | inactive | inactive
CCCOC(C(=O)OC1CCN(C)CC1)(c1ccccc1)c1ccccc1 | inactive | inactive | inactive
CC(C)N=C(N)/N=C(\N)Nc1ccc(Cl)cc1 | inactive | inactive | 

Reference: PubChem BioAssay (NCATS)
